Source: PubChem BioAssay (NCI)
The panel holds about 79,000 compounds, 15% with a hit somewhere; the sample as a whole holds those more often. Unmarked numbers belong to inactive results. Activity calls are given as the source filed them. No stated cut-off is given here; in the data, active means growth inhibition above about 70%; inactive means the rest.

Assay: NCI Yeast Anticancer Drug Screen. Data for the cln2 rad14 strain (AID 165);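 further: 0% = growth equal to vehicle treated cultures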
Conditions: S. cerevisiae cln2 rad14 strain, at 50.0 µM, active compounds read high
Procedure: Growth inhibition of yeast strains with defined genetic alterations is measured as a screen for potential anti-cancer activity. Selected strains with alterations in DNA damage repair or cell cycle control were exposed to compounds and growth inhibition was measured relative to vehicle treated controls. The strain used in this assay is cln2 rad14

Compared with CCCCN1C[C@H](OC(=O)CCC)[C@@H](OC(=O)CCC)[C@H](OC(=O)CCC)[C@H]1COC(=O)CCC, COCC1OC(n2cc(C)c(=O)n(C)c2=O)CC1OC (stereo not given) is lower in growth inhibition: -5.3% for the first, -7.15% for the second.

Going from CC(=O)NNc1nc(C)c(C(/C=C/c2ccc(/C=C/C(=N\NC(=O)c3ccncc3)c3sc(NNC(C)=O)nc3C)cc2)=N/NC(=O)c2ccncc2)s1 to CCOc1ccccc1NC(=O)C(=O)CC(=O)c1sc(Nc2nnc(-c3ccc(Cl)c(Cl)c3)o2)nc1C, the growth inhibition rises from 12.7% to 21.4%.

Compared with C=CCN1C(=O)c2ccccc2C1=O, COc1ccc(-n2c(CCCC(=O)O)nc3c2C(=O)c2ccccc2C3=O)cc1 is higher in growth inhibition: 6.85% for the first, 17.1% for the second.

First: C[N+](C)(C)CCc1ccccc1
Second: c1ccc(B2O[C@H]3CCCC[C@@H]3O2)cc1
The growth inhibition of the first is lower: -26.4% for the first, 12.8% for the second.

Going from Cc1cc2nc3c(=O)[nH]c(=O)nc-3n(CC(O)C(O)C(O)C(O)CO)c2cc1C (stereo not given) to CC(=O)Nc1ccc2oc(C)nc2c1, the growth inhibition rises from 7.05% to 8.7%.

Compared with C/C(CC(=O)NC1=CC=C(NC(=O)C/C(C)=N\Nc2ccccc2)CC1)=N/Nc1ccccc1, CC(=O)Nc1ccc(CCNC(=O)c2ccc3ccccc3c2O)cc1 is higher in growth inhibition: -9.35% for the first, -6.35% for the second.

Compared with COC(=O)C1CSCN1 (stereo not given), COC(=O)/C=C\CC(=O)OC is higher in growth inhibition: -61.4% for the first, -5.05% for the second.

First: O=P(O)(O)OC1C(OP(=O)(O)O)C(OP(=O)(O)O)C(OP(=O)(O)O)C(OP(=O)(O)O)C1OP(=O)(O)O.[Cu+2] (stereo not given)
Second: CC(=O)OCC1OC(n2ccc(=O)[nH]c2=O)CC1N=[N+]=[N-] (stereo not given)
The growth inhibition of the first is higher: -10.9% for the first, -48.3% for the second.

Compared with CCOC(=O)/C(=C\c1ccccc1)NC(=O)c1ccccc1, CN1CCCN(C(=O)N(c2ccccc2)c2ccccc2)CC1 is lower in growth inhibition: 7.3% for the first, -3.6% for the second.

First: O=C1C=CC(=O)N1n1c(-c2ccccc2)n[nH]c1=O
Second: O=C1NC(N2CCCCC2)=N/C1=C\c1ccccc1
The growth inhibition of the first is lower: -2.8% for the first, 23.7% for the second.

Compared with CCCCCCCCCSc1nc2ccccc2s1, CCOc1nc2ccc(N)cc2s1 is lower in growth inhibition: 5.45% for the first, -31.9% for the second.

Going from COc1ccc(CN=CN/C(C#N)=C(\N)C#N)cc1OC to COc1ccc(Cc2cc(OC)c(OC)c(OC)c2)cc1, the growth inhibition falls from 6.55% to 0%.

Compared with O=C1CCC(=O)N1Cl, N=C(N)N1CCc2ccccc2C1 is higher in growth inhibition: -13.3% for the first, -3.35% for the second.

First: COC(=O)c1nc(N)nc(C(=O)OC)c1C(=O)c1ccncc1
Second: O=C(COc1ccc(Cl)c(Cl)c1)Nc1cccc(C(=O)CCl)c1
The growth inhibition of the first is lower: -16.1% for the first, 9.1% for the second.

First: CC(C)N(CC(=O)O)CC(=O)O
Second: C=CCOC(=O)CC(=C)C(=O)OCC=C
The growth inhibition of the first is lower: -5% for the first, -4.7% for the second.

Compared with N#CC(C#N)c1ccc(C(C#N)C#N)cc1, Nc1ccc(Cl)cc1C(=O)N1CCN(c2ccc([N+](=O)[O-])cn2)CC1 is higher in growth inhibition: -16% for the first, 36.1% for the second.

Going from [N-]=[N+]=Nc1ccnc2c(C(F)(F)F)cccc12 to COCCCNc1ncnc2c1cnn2-c1ccc(Cl)cc1, the growth inhibition rises from -60.2% to 9.8%.

Compared with COc1ccc(CC2(Cc3ccc(OC)cc3)CCOC2=O)cc1, O=C1CSC2=NC3=C(COC/C3=C\c3ccc(Br)cc3)C(c3ccc(Br)cc3)N12 (stereo not given) is higher in growth inhibition: 1.2% for the first, 18.9% for the second.

Going from O=[N+]([O-])c1ccc(N/N=C/C2CCCCCC2)c([N+](=O)[O-])c1 to CN/N=C(\C(=O)Nc1ccc([N+](=O)[O-])cc1[N+](=O)[O-])C1NC(=O)NC1=O (stereo not given), the growth inhibition rises from -147% to 5.05%.

CN(C)CC1CCC2=C(C1=O)C(c1ccccc1)C1=C(CCC(CN(C)C)C1=O)O2 (stereo not given) showed a growth inhibition of 13.4%.

With c1ccc(C2(c3ccccc3)CC([P+](c3ccccc3)(c3ccccc3)c3ccccc3)N=N2)cc1 (stereo not given) the growth inhibition was 99.4% (active).
